Among all 5,500 compounds or so, about 2,000 (36%) were called active. About 18% were inconclusive and are not listed. Cut-off read from the data, not from the text of the source: active = normalized growth mostly below about 0.91 (no sharp cut-off); inconclusive = no clear call, values can overlap the other calls; inactive = mostly above about 0.92. The list shows a part of the results.
Assay: chemical genetic growth profiling, strain panel (AID 1159580);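 note: tested at 20 µM; growth read once vehicle control cultures reached saturation at 30 °C; 1 = growth at the plate median or of vehicle wells; lower values mean less growth of the strain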
Details: growth OD

Measured: normalized growth

COc1cc(NC(C)CCCN)c2ncccc2c1 (configuration not stated)
inactive: S. cerevisiae deletion strains, locus YJR075W, strain HOC1, stronger effect = lower value 1 | S. cerevisiae deletion strains, locus YKL009W, strain mrt4, stronger effect = lower value 1.02 | S. cerevisiae deletion strains, locus YKL068W, stronger effect = lower value 1.01 | S. cerevisiae deletion strains, locus YKL085W, strain MDH1 (second series), stronger effect = lower value 1 | S. cerevisiae deletion strains, locus YKL085W, strain MDH1, stronger effect = lower value 1 | S. cerevisiae deletion strains, locus YKL160W, strain elf1, stronger effect = lower value 0.942 | S. cerevisiae deletion strains, locus YKL190W, strain CNB1, stronger effect = lower value 1 | S. cerevisiae deletion strains, locus YKR001C, strain vps1, stronger effect = lower value 1.01 | S. cerevisiae deletion strains, locus YKR026C, strain gcn3, stronger effect = lower value 1.01 | S. cerevisiae deletion strains, locus YKR091W, strain srl3, stronger effect = lower value 0.999 | S. cerevisiae deletion strains, locus YLL001W, strain dnm1, stronger effect = lower value 0.965 | S. cerevisiae deletion strains, locus YLL026W, stronger effect = lower value 0.998 | S. cerevisiae deletion strains, locus YLL041C, strain sdh2, stronger effect = lower value 1 | S. cerevisiae deletion strains, locus YLR027C, strain aat2, stronger effect = lower value 0.997 | S. cerevisiae deletion strains, locus YLR039C, strain RIC1, stronger effect = lower value 1.03 | S. cerevisiae deletion strains, locus YLR058C, strain SHM2, stronger effect = lower value 1.01 | S. cerevisiae deletion strains, locus YLR102C, strain apc9, stronger effect = lower value 1.01 | S. cerevisiae deletion strains, locus YLR113W, strain HOG1, stronger effect = lower value 1.06 | S. cerevisiae deletion strains, locus YLR221C, strain rsa3, stronger effect = lower value 1.01 | S. cerevisiae deletion strains, locus YLR258W, strain gsy2, stronger effect = lower value 1.04 | S. cerevisiae deletion strains, locus YLR262C, strain YPT6 (second series), stronger effect = lower value 0.956 | S. cerevisiae deletion strains, locus YLR262C, strain YPT6, stronger effect = lower value 1.05 | S. cerevisiae deletion strains, locus YLR268W, strain sec22, stronger effect = lower value 1.02 | S. cerevisiae deletion strains, locus YLR320W, strain mms22, stronger effect = lower value 0.987 | S. cerevisiae deletion strains, locus YLR330W, strain CHS5, stronger effect = lower value 1 | S. cerevisiae deletion strains, locus YLR342W, strain FKS1 (second series), stronger effect = lower value 0.947 | S. cerevisiae deletion strains, locus YLR342W, strain FKS1, stronger effect = lower value 0.991 | S. cerevisiae deletion strains, locus YLR357W, strain rsc2, stronger effect = lower value 0.991 | S. cerevisiae deletion strains, locus YLR370C, strain arc18, stronger effect = lower value 1.02 | S. cerevisiae deletion strains, locus YLR371W, strain rom2, stronger effect = lower value 1.01 | S. cerevisiae deletion strains, locus YLR384C, strain iki3, stronger effect = lower value 1.02 | S. cerevisiae deletion strains, locus YLR418C, strain cdc73, stronger effect = lower value 0.988 | S. cerevisiae deletion strains, locus YML016C, strain PPZ1, stronger effect = lower value 1.01 | S. cerevisiae deletion strains, locus YML032C, strain rad52, stronger effect = lower value 1.01 | S. cerevisiae deletion strains, locus YML120C, strain ndi1, stronger effect = lower value 0.995 | S. cerevisiae deletion strains, locus YML124C, strain tub3, stronger effect = lower value 1.01 | S. cerevisiae deletion strains, locus YMR058W, strain fet3, stronger effect = lower value 0.999 | S. cerevisiae deletion strains, locus YMR078C, strain ctf18, stronger effect = lower value 0.997 | S. cerevisiae deletion strains, locus YMR125W, strain sto1, stronger effect = lower value 0.951 | S. cerevisiae deletion strains, locus YMR129W, stronger effect = lower value 1.01 | S. cerevisiae deletion strains, locus YMR205C, strain PFK2, stronger effect = lower value 0.962 | S. cerevisiae deletion strains, locus YMR223W, strain ubp8, stronger effect = lower value 0.991 | S. cerevisiae deletion strains, locus YMR231W, strain pep5, stronger effect = lower value 1.01 | S. cerevisiae deletion strains, locus YMR263W, strain SAP30, stronger effect = lower value 1 | S. cerevisiae deletion strains, locus YMR307W, strain GAS1, stronger effect = lower value 0.951 | S. cerevisiae deletion strains, locus YNL067W, strain RPL9B, stronger effect = lower value 1.01 | S. cerevisiae deletion strains, locus YNL071W, strain lat1, stronger effect = lower value 1.01 | S. cerevisiae deletion strains, locus YNL128W, strain TEP1, stronger effect = lower value 1 | S. cerevisiae deletion strains, locus YNL153C, strain GIM3, stronger effect = lower value 1.01 | S. cerevisiae deletion strains, locus YNL183C, strain NPR1, stronger effect = lower value 0.972 | S. cerevisiae deletion strains, locus YNL209W, strain ssb2, stronger effect = lower value 1 | S. cerevisiae deletion strains, locus YNL233W, strain BNI4, stronger effect = lower value 1 | S. cerevisiae deletion strains, locus YNL248C, strain rpa49, stronger effect = lower value 0.938 | S. cerevisiae deletion strains, locus YNL250W, strain rad50, stronger effect = lower value 1.02 | S. cerevisiae deletion strains, locus YNL271C, strain bni1, stronger effect = lower value 1.02 | S. cerevisiae deletion strains, locus YNL298W, strain CLA4, stronger effect = lower value 1.02 | S. cerevisiae deletion strains, locus YNL307C, strain MCK1, stronger effect = lower value 1 | S. cerevisiae deletion strains, locus YNL322C, strain KRE1 (second series), stronger effect = lower value 1 | S. cerevisiae deletion strains, locus YNL322C, strain KRE1, stronger effect = lower value 1 | S. cerevisiae deletion strains, locus YNR049C, strain mso1, stronger effect = lower value 1 | S. cerevisiae deletion strains, locus YNR052C, strain pop2, stronger effect = lower value 1.02 | S. cerevisiae deletion strains, locus YOL006C, strain TOP1, stronger effect = lower value 1.03 | S. cerevisiae deletion strains, locus YOL012C, strain htz1 1 | S. cerevisiae deletion strains, locus YOL147C, strain pex11, stronger effect = lower value 1.02 | S. cerevisiae deletion strains, locus YOR001W, strain rrp6, stronger effect = lower value 1.02 | S. cerevisiae deletion strains, locus YOR061W, strain CKA2, stronger effect = lower value 1 | S. cerevisiae deletion strains, locus YOR069W, strain VPS5, stronger effect = lower value 1.01 | S. cerevisiae deletion strains, locus YOR070C, strain gyp1, stronger effect = lower value 1.02 | S. cerevisiae deletion strains, locus YOR080W, strain dia2, stronger effect = lower value 1.01 | S. cerevisiae deletion strains, locus YOR083W, strain WHI5, stronger effect = lower value 0.958 | S. cerevisiae deletion strains, locus YOR106W, strain vam3, stronger effect = lower value 0.959 | S. cerevisiae deletion strains, locus YOR136W, strain idh2, stronger effect = lower value 1.01 | S. cerevisiae deletion strains, locus YOR144C, strain elg1, stronger effect = lower value 1.01 | S. cerevisiae deletion strains, locus YOR184W, strain ser1, stronger effect = lower value 1.04 | S. cerevisiae deletion strains, locus YOR231W, strain MKK1, stronger effect = lower value 1 | S. cerevisiae deletion strains, locus YOR265W, strain rbl2, stronger effect = lower value 1.02 | S. cerevisiae deletion strains, locus YOR270C, strain vph1, stronger effect = lower value 1.05 | S. cerevisiae deletion strains, locus YOR290C, strain snf2, stronger effect = lower value 0.997 | S. cerevisiae deletion strains, locus YOR316C, strain cot1, stronger effect = lower value 1.01 | S. cerevisiae deletion strains, locus YPL051W, strain arl3, stronger effect = lower value 0.982 | S. cerevisiae deletion strains, locus YPL055C, strain LGE1, stronger effect = lower value 1 | S. cerevisiae deletion strains, locus YPL078C, strain atp4, stronger effect = lower value 0.96 | S. cerevisiae deletion strains, locus YPL106C, strain sse1, stronger effect = lower value 1 | S. cerevisiae deletion strains, locus YPL240C, strain hsp82, stronger effect = lower value 1.01 | S. cerevisiae deletion strains, locus YPL241C, strain CIN2, stronger effect = lower value 1 | S. cerevisiae deletion strains, locus YPL256C, strain CLN2, stronger effect = lower value 1.07 | S. cerevisiae deletion strains, locus YPR119W, strain clb2, stronger effect = lower value 1.01 | S. cerevisiae deletion strains, locus YPR141C, strain kar3, stronger effect = lower value 1.01 | S. cerevisiae deletion strains, locus YPR163C, strain tif3, stronger effect = lower value 1.01 | S. cerevisiae deletion strains, locus YPR167C, strain met16, stronger effect = lower value 1.02 | S. cerevisiae deletion strains, strain wtn01, stronger effect = lower value 1.02 | S. cerevisiae strains, strain wild type, stronger effect = lower value 1
